# HP1b chromo inh: HTS for Inhibitors of HP1-beta Chromodomain Interactions with Methylated Histone Tails. AlphaScreen HP1-beta / biotin-H3K9me3 peptide binding. Potency, µM (top dose mostly 114 µM), for inactives: top-dose activity change, negative = inhibition, most hits filed as inhibitors. 390,000 tested, 0.56% active. AID 540317, 2011; further: potency means the concentration at half of the fitted maximal effect; nearly all actives have a fitted effect of over 70% in size
#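 HP1-beta protein (50 nM final) preincubated 30 min at room temperature with biotinylated H3(1-18)K9me3 peptide (50 nM) in PBS pH 7.4, 0.01% Tween-20, then compound added for 30 min. AlphaScreen streptavidin donor/nickel chelate acceptor beads (10 ug/mL final), 30 min dark, luminescence read.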
# G9a inh: qHTS Assay for Inhibitors of Histone Lysine Methyltransferase G9a | Histone-lysine N-methyltransferase EHMT2 (Homo sapiens), Q96KQ7 | AID 504332, 2011 | 350,000 tested, 8.8% active | Potency, µM (titrated, usually from 102 µM), inactives show top-dose activity, negative = inhibition, hits mostly inhibitors | G9a H3K9 monomethylation, AlphaScreen, 2 h; further: potency means the concentration at half of the fitted maximal effect; on the % scale 0 is the no-effect control and ±100 the full control effect; nearly all actives have a fitted effect of over 75% in size
#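 Methyltransferase reactions run at room temperature for 2 h (20 nM enzyme, 500 nM biotin-H3K9 peptide, 20 uM SAM) after a 15 min compound preincubation; product detected by AlphaScreen beads and anti-H3K9me1 antibody.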
# JMJD2A Tudor inh: qHTS Assay for Inhibitors of JMJD2A-Tudor Domain; AlphaScreen JMJD2A-Tudor / H3K4me3 peptide binding; 390,000 tested, 4.4% active; Potency, µM (titrated, usually from 114 µM), inactives show at the top dose activity change, negative = inhibition, hits mostly inhibitors; further: potency means the concentration at half of the fitted maximal effect; on the % scale 0 is the no-effect control and ±100 the full control effect; nearly all actives have a fitted effect of over 50% in size
# PI5P4Ka inh: qHTS for Inhibitors of phosphatidylinositol 5-phosphate 4-kinase (PI5P4K). Phosphatidylinositol 5-phosphate 4-kinase type-2 alpha (Homo sapiens), P48426. PI5P4Kalpha enzyme, ADP-Glo luminescence, 60 min; active compounds read low. max response, %. 330,000 tested, 1.2% active; active means max response of -50% or lower; inconclusive means between -30% and -50%; inactive means -30% or higher; further: value at the top dose of about 77 µM; on the % scale 0 is the no-effect control and ±100 the full control effect
#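 Quantitative HTS of the MLSMR library against PI5P4Kalpha with substrate. ATP added last at 5 microM final; room temperature, 60 minutes. Remaining ATP depleted, ADP converted and read as luminescence.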
# BAZ2B inh: qHTS Assay for Inhibitors of BAZ2B; Bromodomain adjacent to zinc finger domain protein 2B (Homo sapiens), Q9UIF8; AlphaScreen BAZ2B-H3K14Ac peptide displacement; Potency, µM (top dose mostly 114 µM), inactives show at the top dose activity change, negative = inhibition, most hits filed as inhibitors; 360,000 tested, 4.4% active; AID 504333, 2011; further: potency means the concentration at half of the fitted maximal effect; on the % scale 0 is the no-effect control and ±100 the full control effect; nearly all actives have a fitted effect of over 60% in size
#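 Protein-peptide AlphaScreen: BAZ2B 50 nM, b-H3K14Ac 50 nM, 1x PBS pH 7.4 + 0.01% Tween-20. Preincubation 30 min RT; cpd 30 min RT (top 110 uM); beads 20 min RT, light-protected.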
# L3MBTL1 block: qHTS Assay for the Inhibitors of L3MBTL1; Lethal(3)malignant brain tumor-like protein 1 (Homo sapiens), Q9Y468; AlphaScreen L3MBTL1–H3K9me1 peptide binding; Potency, µM (series often up to 57.1 µM), without a hit: top-dose activity, negative = inhibition, usual class: inhibitors; 230,000 tested, 0.66% active; AID 485360, 2010; further: potency means the concentration at half of the fitted maximal effect; on the % scale 0 is the no-effect control and ±100 the full control effect; nearly all actives have a fitted effect of over 60% in size
# Target sequence (Q9Y468 whole entry, looked up): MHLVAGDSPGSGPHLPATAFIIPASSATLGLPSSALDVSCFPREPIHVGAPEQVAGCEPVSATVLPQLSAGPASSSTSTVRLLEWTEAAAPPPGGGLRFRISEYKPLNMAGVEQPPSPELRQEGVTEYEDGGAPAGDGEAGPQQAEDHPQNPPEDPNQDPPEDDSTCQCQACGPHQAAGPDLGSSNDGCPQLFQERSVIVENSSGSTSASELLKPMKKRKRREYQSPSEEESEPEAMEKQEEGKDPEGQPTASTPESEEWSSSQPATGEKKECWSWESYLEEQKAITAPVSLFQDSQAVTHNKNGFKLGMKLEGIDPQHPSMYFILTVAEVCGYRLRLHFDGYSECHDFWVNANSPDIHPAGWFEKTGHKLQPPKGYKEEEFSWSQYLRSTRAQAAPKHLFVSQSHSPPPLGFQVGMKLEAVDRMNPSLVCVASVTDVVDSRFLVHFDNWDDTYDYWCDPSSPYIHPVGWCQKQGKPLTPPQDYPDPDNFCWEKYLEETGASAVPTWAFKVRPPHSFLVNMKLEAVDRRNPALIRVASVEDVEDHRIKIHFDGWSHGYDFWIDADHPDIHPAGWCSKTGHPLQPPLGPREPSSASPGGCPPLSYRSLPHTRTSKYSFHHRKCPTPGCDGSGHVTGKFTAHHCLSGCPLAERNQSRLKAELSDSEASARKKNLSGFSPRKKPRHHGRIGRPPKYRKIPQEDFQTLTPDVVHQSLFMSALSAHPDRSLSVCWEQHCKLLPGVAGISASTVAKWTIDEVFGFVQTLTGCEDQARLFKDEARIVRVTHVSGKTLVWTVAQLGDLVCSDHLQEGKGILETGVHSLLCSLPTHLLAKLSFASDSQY
#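 Read-out is AlphaScreen signal from streptavidin donor and nickel chelate acceptor beads (10 ug/mL final each) bridging L3MBTL1 (50 nM) and biotinylated K9-monomethylated H3(1-15) peptide (75 nM), after 30 min compound exposure at room temperature.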
# The depositor's hits bear a star; ? = inconclusive; · = no result given; [ ] = remark or other dose. An excerpt weighted towards active compounds, which were near 11% of everything screened. Unless noted, the call rests on the fitted dose curve; in most records, active means well fitted inhibition curve with a large enough effect; inconclusive means small, poorly fitted or top-dose-only effect; inactive means no such curve, though single readings can be large or run the other way.
SMILES,HP1b chromo inh,G9a inh,JMJD2A Tudor inh,PI5P4Ka inh,BAZ2B inh,L3MBTL1 block
COc1cccc(CN(C(=O)/C=C/c2ccco2)C2CCS(=O)(=O)C2)c1 (stereo not given),10%,18µM*,-19%,-14,-29%,·
Cc1cccc(OCCn2cnc(Cl)c2Cl)c1,-19%,-44%,-19%,8,28µM*,-38%
Cc1cc(C#N)c(C)n1-c1cc(S(=O)(=O)N2CCOCC2)ccc1N1CCCC1,-63%,6.3µM*,?,?,-37%,·
CC(=O)Nc1ccc(N2C(=O)CSC2c2ccc([N+](=O)[O-])cc2)cc1 (stereo not given),-16%,-4%,-17%,0,-16%,·
CCOC(=O)[C@]12CCCC=C1N(Cc1ccccc1)C(=O)[C@H](CC(=O)NCCCCc1ccccc1)C2,·,·,·,6,·,·
O=C(Nc1cccc(Cl)c1Cl)c1cc2nc(-c3ccc(Cl)cc3)cc(C(F)(F)F)n2n1,20%,10%[59 µM],-3%,·,-15%,·
Cn1c(=O)n(C)c2cc(N3CCCCC3)c(NC(=O)c3ccc(Cl)cc3)cc21,24%,-34%[59 µM],-12%,·,?,·
CCCCCc1c2c(cc(O)c1C(=O)O)OC(=O)c1c(cc(OC)cc1C(=O)CCCC)O2,22%,-12%[59 µM],-31%,?,79µM*,-13%
Brc1cccc(OCCCNC2CCCC2)c1,16%,16µM*,16µM*,1,?,8%
COc1cc2cc(C(c3nnnn3C(C)(C)C)N3CCc4ccccc43)c(=O)[nH]c2cc1OC (stereo not given),-5%,?,?,·,?,-1%
C[C@]12CC[C@@H](O)C[C@@H]1CC[C@@H]1[C@@H]2CC[C@]2(C)C=CC[C@@H]12,·,29%[59 µM],·,·,·,·
COc1ccc(-c2nn3c(-c4cc(C)[nH]n4)nnc3s2)cc1,22%[57 µM],·,-2%[57.1 µM],·,·,·
O=c1[nH]c2ccc(S(=O)(=O)N3CCN(S(=O)(=O)c4ccc5c(c4)OCCO5)CC3)cc2[nH]c1=O,·,·,-20%,·,·,·
CCN1C(=O)C(=Cc2cccc(OC)c2Oc2ccc([N+](=O)[O-])cc2[N+](=O)[O-])SC1=S,?,45µM*,?,1,25µM*,·
CC(C)NC(=O)c1onc(CSc2ccc(F)c(F)c2)c1C(=O)O,22%,51%[0.501 µM],79µM*,-19,?,-1%
CCCCN1C=CC(=C2C(=O)c3ccccc3C2=O)C=C1,41%,50µM*,-4%,-16,22%,·
CCOC(=O)c1c(NC(=O)c2ccccc2Br)sc2c1CCc1ccccc1-2,-4%,1.4µM*,-13%,·,9%,·
COC(=O)C1CCN(C(=O)C2CCC(=O)N(CCCc3ccccc3)C2)CC1 (stereo not given),29%,11%,-19%,-6,-10%,·
COCCn1c(=O)[nH]c2cc(C(=O)NCCN3CCN(c4ccc(OC)cc4)CC3)ccc2c1=O,22%,10µM*,18%[57.1 µM],4,-6%,-3%
Cc1cc(Cl)c(OCCOCCN2CCN(C)CC2)c(Br)c1,?,?,7.9µM*,-3,50µM*,-3%
O=C(CSc1n[nH]c(-c2ccccc2)n1)c1ccc(O)c(O)c1,-13%,7.9µM*,63µM*,·,45µM*,?
COc1cc(-c2ccc3ncnc(NCc4nc(C)cs4)c3c2)cc(OC)c1OC,·,·,-33%,·,·,·
COc1ccccc1NC(=O)C1CCN(S(=O)(=O)c2ccc3[nH]c4c(c3c2)CCCCC4)CC1,37%,3.5µM*,-30%,·,-11%,·
O=C1N=C(N2CCN(c3ccccc3)CC2)S/C1=C\c1ccco1,-9%,40µM*,?,?,50µM*,?
O=C(NCc1ccccc1)c1nc(-c2ccc(Cl)cc2)n2c1CCCCC2,-5%,14µM*,22µM*,·,13µM*,·
SMILES,HP1b chromo inh,G9a inh,JMJD2A Tudor inh,PI5P4Ka inh,BAZ2B inh,L3MBTL1 block
O=C(Nc1ccnn1C1CCN(C2CCCCC2)CC1)c1ccccc1,2%,18%,3%,-1,3%,·
CCCCOc1ccc(C(=O)Nc2ccc3c(c2)N(C(C)=O)CCC3)cc1,18%,-1%[59 µM],-7%,·,-8%,·
C#CCOCCOCCOCCNc1nc(N2CCOCC2)nc(N2CCN(C(=O)[C@H](Cc3ccc(O)cc3)n3cc([C@@H](N)CC(C)C)nn3)CC2)n1,22%,?,-15%,-4,-24%,1%
O=C(O)CN1C(=O)/C(=C\c2ccc(OC(=O)c3ccco3)cc2)SC1=S,-31%,8.9µM*,?,-16,-22%,·
O=C(CSc1nc2ccsc2c(=O)n1-c1ccc(Br)cc1)NCc1ccc(Cl)cc1,40%,?,5%,·,-2%,·
COC(=O)c1ccc(N2CCN(CC(=O)c3ccc(-c4ccccc4)cc3)CC2)c([N+](=O)[O-])c1,12%,45µM*,-27%,-15,-36%[57.1 µM],-9%
O=C(N/N=C/c1ccc(O)cc1O)c1ccncc1,51%,41%,56µM*,-1,32µM*,·
COC(=O)c1ccccc1NC(=O)COC(=O)/C=C/c1ccco1,12%,50µM*,-13%,-1,?,-19%
COc1cc(C2C(C(=O)c3ccco3)=C(O)C(=O)N2CC2CCCO2)ccc1O (stereo not given),11%,50µM*,?,8,?,·
O=c1cc(-c2ccccc2Cl)oc2c([N+](=O)[O-])ccc(O)c12,·,-24%,·,·,·,·
Cc1nc2ccc(S(=O)(=O)N(CC(=O)Nc3cccc(F)c3)Cc3ccccc3)cc2s1,8%,-3%[59 µM],-12%,·,1%,·
c1csc(-c2nc(N3CCOCC3)c3ccccc3n2)c1,32%,11%[59 µM],10%,1,17%,·
Cc1occc1-c1nnc(-c2cc([N+](=O)[O-])cc([N+](=O)[O-])c2)o1,-5%,32µM*,-34%,?,?,?
CN(C)CCn1c(=S)[nH]c2ncccc2c1=O,0%,28µM*,7%,4,-35%,·
CCOC(=O)C1=C(CN2c3ccccc3CC2C)NC(=O)NC1c1ccccc1 (stereo not given),?,?,?,2,50µM*,-22%
COC(=O)c1c(NC(=O)COc2cc(C)c(Cl)c(C)c2)sc2c1CCCC2,?,7.1µM*,-15%,·,24%,·
COc1ccccc1NC(=O)c1cc(C)nc2ccccc12,15%,9%,-16%,16,-11%,4%
COc1ccccc1C1C=C(c2ccc(Cl)cc2)Nc2nc(-c3ccc(Cl)cc3)nn21 (stereo not given),-23%,?,?,·,-29%,·
